The values below come from PubChem BioAssay AID743327 (National Center for Advancing Translational Sciences (NCATS), 2014).

A number with no mark means an inactive call. Active and inactive are the calls of the source. Calls follow the shape of the full dose curve.

A short description of this experiment: qHTS profiling of Chloroquine Analogs as inhibitors of Plasmodium falciparum (HB3) proliferation. As to conditions: P. falciparum HB3 proliferation; series mostly up to 28.7 µM; activity change, negative = inhibition: at the top concentration. The source says:
Plasmodium falciparum is a virulent malarial parasite that kills 1-2 million people worldwide each year. Transmitted by mosquitoes, the sporozoite form of the parasite enters the blood stream to infect hepatocytes, where they become merozoites that infect red blood cells (erythrocytes). Within erythrocytes, merozoites begin a […] cycle of growth and division, after which the parasite is released to infect new red blood cells. Gametocytes, which form within erythrocytes as well, circulate in the bloodstream and are ingested by the mosquito, thereby completing the life cycle. To profile malarial isolates for differential chemical responses and to identify inhibitors of malarial growth, an assay that measures P. falciparum growth and replication within erythrocytes was employed. This assay uses a DNA binding fluorescent dye (SYBR Green) to detect parasite DNA following cell lysis. Because mature erythrocytes lack DNA, only Plasmodium-derived DNA is detected.
The SYBR Green viability assay was adapted from a method described previously (Plouffe et al., 2008). For screening 3 ul culture medium was dispensed into 1536 well black clear bottom plates (Aurora Biotechnologies) using a Multidrop Combi (Thermo Fisher Scientific Inc.), 23 nL compounds in DMSO were added by a pin tool (Kalypsys), and 5 ul of erythrocytes infected with P. falciparum (0.3% parasitemia, 2.5% hematocrit final concentration) were added. The plates were incubated at 37 C in a humidified incubator in 5% CO2 for 72 h, and 2 ul lysis buffer (20 mM Tris HCl, 10 mM EDTA, 0.16% saponin, 1.6% triton X, 10X SYBR Green I supplied as 10,000X […] by Invitrogen) was added to each well. The plates were mixed for 25 sec with gentle shaking and incubated overnight at room temperature in the dark. The following morning, fluorescence intensity at 485(14) nm excitation and 535(25) nm emission wavelengths was measured on an EnVision (Perkin Elmer) plate reader. Plate reads were normalized relative to the control inhibitor (0.29 uM artemisinin) and vehicle (DMSO) wells present on each plate and then corrected by an algorithm using vehicle-only control plates at the beginning and end of the compound plate stack.
In general terms: Quantitative high-throughput screening tests each substance at several concentrations.
On to `CNCCCCOc1ccccc1Cc1ccccc1`, for which the “activity change, negative = inhibition” value was -79%. On the same count and under the same terms, next, `Clc1ccc(COC(Cn2ccnc2)c2ccc(Cl)cc2Cl)c(Cl)c1` (stereo not given): -98.6% [at 14.2 µM]. Same read-out and setting: under `COC(=O)C1C2CC3c4[nH]c5cc(OC)ccc5c4CCN3CC2CC(OC(=O)c2cc(OC)c(OC)c(OC)c2)C1OC` (stereo not given) stands 188% [at 57.5 µM]. Regarding `COc1ncnc(NS(=O)(=O)c2ccc(N)cc2)c1OC`, the Potency is 1500 nM (active).

On to `COc1cc2c(Nc3ccc(NC(=O)c4ccccc4)cc3)ncnc2cc1OCCCN1CCOCC1`, for which the “activity change, negative = inhibition” value is -99.2%. Same read-out and setting: next, `C[N+]1(C)CCC(=C(c2ccccc2)c2ccccc2)CC1`: -94.4% [at 14.2 µM].

As for `COCC(=O)O[C@]1(CCN(C)CCCc2nc3ccccc3[nH]2)CCc2cc(F)ccc2[C@@H]1C(C)C`, the Potency is 1500 nM (active). Consider `CNC(=O)c1cc(Oc2ccc(NC(=O)Nc3ccc(Cl)c(C(F)(F)F)c3)cc2)ccn1`, for which the Potency is 4210 nM (active). Same read-out and setting: under `CN1CC[C@H](CN2c3ccccc3Sc3ccccc32)C1` stands 10600 nM (active); under `COc1cccc(CCc2ccccc2OCC(CN(C)C)OC(=O)CCC(=O)O)c1` (stereo not given), 2980 nM (active); under `Cc1nc2c(C#N)cccc2n1-c1ccc(C(=O)NC2CC2)s1`, 23.7 nM (active). `C[C@@H]1[C@@H](CC(C[C@H]2O[C@@H]3O[C@]4(C)CC[C@@H]5[C@H](C)CC[C@@H]([C@H]2C)[C@@]35OO4)C[S+](=O)([O-])c2ccc(COC(=O)N(C)C)cc2)O[C@@H]2O[C@]3(C)CC[C@H]4[C@H](C)CC[C@@H]1[C@@]24OO3` (stereo not given in full): the Potency was 6.7 nM (active). Take `CCCCN(CCCC)CC(O)c1cc(Cl)cc2c1-c1ccc(Cl)cc1C2=Cc1ccc(Cl)cc1` (stereo not given): the “activity change, negative = inhibition” value was 146%.

Take `CSc1cccc(NC(=O)CC[C@H]2O[C@@H]3O[C@]4(C)CC[C@H]5[C@H](C)CC[C@@H]([C@@H]2C)[C@@]35OO4)c1`: the Potency is 18.8 nM (active).

Consider `CN1C[C@H](C(=O)N[C@]2(C)O[C@@]3(O)[C@@H]4CCCN4C(=O)[C@H](Cc4ccccc4)N3C2=O)C[C@@H]2c3cccc4[nH]cc(c34)C[C@H]21`, for which the Potency is 530 nM (active).

Take `CC[C@H]1OC(=O)[C@H](C)[C@@H](O[C@H]2C[C@@](C)(OC)[C@@H](O)[C@H](C)O2)[C@H](C)[C@@H](O[C@@H]2O[C@H](C)C[C@H](N(C)C)[C@@H]2O)[C@](C)(O)C[C@@H](C)CN(C)[C@H](C)[C@@H](O)[C@]1(C)O`: the Potency is 9430 nM (active).

As to `CCCC[C@@H]1C[C@@H](C(=O)NC([C@H](C)Cl)[C@H]2O[C@H](S)[C@H](O)[C@@H](O)[C@@H]2O)N(C)C1` (stereo not given in full), the Potency was 33.5 nM (active). On to `O=C1C(=O)c2ccccc2C(O)=C1C1CCC(c2ccc(Cl)cc2)CC1` (stereo not given), for which the Potency is 0.5 nM (active). For `CO[C@H]1O[C@@H]2O[C@@]3(C)CC[C@@H]4[C@@H](C)CC[C@@H]([C@H]1C)[C@@]24OO3`, the “activity change, negative = inhibition” value is 126%. Regarding `O=C(C[C@@H]1NCCC[C@@H]1O)Cn1cnc2ccccc2c1=O`, the “activity change, negative = inhibition” value is -101%. On the same count and under the same terms, under `C=CCON=C(C[C@H]1O[C@@H]2O[C@]3(C)CC[C@@H]4[C@H](C)CC[C@@H]([C@H]1C)[C@@]24OO3)[C@H]1O[C@@H]2O[C@]3(C)CC[C@H]4[C@H](C)CC[C@@H]([C@@H]1C)[C@@]24OO3` stands -101%. For `CN1CCN(CCCN2c3ccccc3Sc3ccc(S(=O)(=O)N(C)C)cc32)CC1`, the Potency is 716 nM (active). Still for that read-out and setting: next, `Oc1cc(Cl)ccc1Oc1ccc(Cl)cc1Cl`: 1880 nM (active). As for `Cc1oncc1C(=O)Nc1ccc(C(F)(F)F)cc1`, the “activity change, negative = inhibition” value was 137%.

With `CCN(CC)CCOCCOC(=O)C(CC)(CC)c1ccccc1`, the “activity change, negative = inhibition” value is -29.4%. Turning to `C#C[C@]1(O)CC[C@@H]2[C@H]3CCC4=CC(=O)CC[C@H]4[C@H]3C(=C)C[C@@]21CC`, the Potency is 749 nM (active). In the case of `CN([C@@H](Cc1ccc(OS(=O)(=O)c2cccc3cnccc23)cc1)C(=O)N1CCN(c2ccccc2)CC1)S(=O)(=O)c1cccc2cnccc12`, the “activity change, negative = inhibition” value is -101%. For `CNCCC(Oc1ccccc1OC)c1ccccc1` (stereo not given), the Potency is 3350 nM (active).

As to `CCN(CC)CCOc1ccc2c(=O)c3ccc(Cl)cc3n(CCN(CC)CC)c2c1`, the Potency is 530 nM (active). As for `OB1OCc2cc(F)ccc21`, the “activity change, negative = inhibition” value is 151%.

`C[C@H]1c2cccc(O)c2C(O)=C2C(=O)[C@]3(O)C(O)=C(C(N)=O)C(=O)[C@@H](N(C)C)[C@@H]3[C@@H](O)[C@@H]21`: the Potency is 8410 nM (active). Take `CC(=O)N(O)CCCP(=O)(O)O`: the Potency is 266 nM (active).

As for `COc1cc(C=CC(=O)CC(=O)C=Cc2ccc(O)c(OC)c2)ccc1O`, the “activity change, negative = inhibition” value is 169%. Consider `CC(=O)O[C@@]12CO[C@@H]1C[C@H](O)[C@@]1(C)C(=O)[C@H](O)C3=C(C)[C@@H](OC(=O)[C@H](O)[C@@H](NC(=O)OC(C)(C)C)c4ccccc4)C[C@@](O)([C@@H](OC(=O)c4ccccc4)[C@H]21)C3(C)C`, for which the Potency was 9.4 nM (active).

As to `O=C(Nc1ccc(Cl)cc1)Nc1ccc(Cl)c(Cl)c1`, the Potency is 2110 nM (active).

Take `CCCCCCCCCCOc1cc2c(=O)c(C(=O)OCC)c[nH]c2cc1OCC`: the “activity change, negative = inhibition” value was -98.7%.

In the case of `Cn1cncc1[C@@](N)(c1ccc(Cl)cc1)c1ccc2c(c1)c(-c1cccc(Cl)c1)cc(=O)n2C`, the “activity change, negative = inhibition” value was -100%. As to `C[C@H]1[C@@H](OC(=O)CCC(=O)O)O[C@@H]2OC3(C)CC[C@H]4[C@H](C)CC[C@@H]1[C@@]24OO3`, the Potency is 3 nM (active). As for `CCN(CC)CCCC(C)Nc1ccnc2cc(Cl)ccc12` (stereo not given), the “activity change, negative = inhibition” value is -99.7%. For `CC1=CC(=O)c2ccccc2C1=O`, the Potency was 2370 nM (active).
